The results in this text go back to PubChem BioAssay (NCI).

SMILES strings stand for the structures. Compounds without any hit were thinned out: in the full panel of roughly 83,000, 20% have a hit.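 A percent growth of 40 corresponds to 60% growth inhibition; 0 means no net growth; -100 means all cells died. Active threshold: below 10.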 Unmarked numbers belong to inactive results. Activity calls are given as the source filed them.

What all share (assay): NCI-60 one-dose screen, 48 h (100 = growth as untreated, 0 = no growth, -100 = all killed)
One test concerns EKVX NSCLC. The conditions noted are these: 10 µM unless noted.
In the next test the test system is SN12C renal. The conditions noted are these: 10 µM unless noted.
A further test concerns UO-31 renal. The conditions noted are these: 10 µM unless noted.
The next test concerns TK-10 renal. The settings on record: 10 µM unless noted.
A further test has as its system ACHN renal. The conditions noted are these: 10 µM unless noted.
A further test has as its system CAKI-1 renal. The settings on record: 10 µM.
A further test relates to A498 renal. The settings on record: 10 µM unless noted.
The next test has as its system CCRF-CEM leukemia. The conditions noted are these: 10 µM unless noted.
A further test concerns MOLT-4 leukemia. The settings on record: 10 µM unless noted.
In the next test the test system is SR leukemia. The settings on record: 10 µM unless noted.
In another test the test system is RPMI-8226 leukemia. The settings on record: 10 µM unless noted.
The test system of a further test is OVCAR-8 ovarian. The conditions noted are these: 10 µM unless noted.
In another test the test system is OVCAR-5 ovarian. The settings on record: 10 µM unless noted.
The next test has as its system OVCAR-4 ovarian. The settings on record: 10 µM unless noted.
For a further test, the system named is SK-OV-3 ovarian. The settings on record: 10 µM unless noted.
Another test has as its system IGROV1 ovarian. The conditions noted are these: 10 µM unless noted.
For the next test, the system named is HS 578T breast. The settings on record: 10 µM unless noted.
For another test, the system named is NCI/ADR-RES ovarian. The settings on record: 10 µM unless noted.
The subject of a further test is SK-MEL-2 melanoma. The conditions noted are these: 10 µM unless noted.
Another test concerns OVCAR-3 ovarian. The conditions noted are these: 10 µM unless noted.

In the case of `COc1cc2oc(-c3cccc(NC(=O)c4cc(NC(=O)[C@H](C)NC(=O)OC(C)(C)C)ccc4C)c3)cc(=O)c2c(OC)c1OC`, the growth in the test with EKVX NSCLC was 85.4%; in the test on SN12C renal, 69.5%; in the test with UO-31 renal it was 36.3%; with TK-10 renal, 89.1%; in the test with ACHN renal it was 61.9%; with CAKI-1 renal, 53%. In addition, the growth in the test with A498 renal was 61.9%; with CCRF-CEM leukemia, 62.4%; in the test on MOLT-4 leukemia, 51.5%; in the test with SR leukemia, 25.1%; with RPMI-8226 leukemia, 45%; with OVCAR-8 ovarian, 42.6%. In addition, the growth with OVCAR-5 ovarian was 110%; with OVCAR-4 ovarian it was 63.9%; with SK-OV-3 ovarian, 115%; in the test with IGROV1 ovarian it was 60.6%; with HS 578T breast, 38.2%; with NCI/ADR-RES ovarian, 87.3%.
Consider `COc1cc2oc(-c3cccc(NC(=O)c4cc(NC(=O)[C@H](C)N)ccc4Cl)c3)cc(=O)c2c(OC)c1OC`, for which the growth is 90.7% with EKVX NSCLC; 90.9% with SN12C renal; 72.3% in the test on UO-31 renal; 99.8% in the test with TK-10 renal; 91.3% in the test on ACHN renal; 85.3% in the test on CAKI-1 renal. Moreover, the growth is 71.8% with A498 renal; 71.7% in the test on CCRF-CEM leukemia; 76.3% in the test on MOLT-4 leukemia; 73.1% in the test on SR leukemia; 67.2% with RPMI-8226 leukemia; 69% in the test on OVCAR-8 ovarian. Also, the growth with OVCAR-5 ovarian was 106%; in the test on OVCAR-4 ovarian, 85.9%; in the test on SK-OV-3 ovarian it was 120%; in the test with IGROV1 ovarian, 96.7%; in the test on HS 578T breast, 99.9%; in the test with NCI/ADR-RES ovarian it was 88.6%.
Regarding `CCN1C(=O)N(CC)C2SC(N/N=C/c3ccccc3F)=NC21` (stereo not given), the growth is 12% in the test on SK-MEL-2 melanoma; 34.6% in the test with SN12C renal; 50.2% in the test on UO-31 renal; 87.7% with TK-10 renal; 34.4% with ACHN renal; 31.3% in the test with CAKI-1 renal. For the same compound, the growth was -22.1% (active) in the test on A498 renal; 20% with CCRF-CEM leukemia; 15.5% in the test on MOLT-4 leukemia; 18.7% with SR leukemia; 20.3% with RPMI-8226 leukemia; 3.86% (active) in the test with OVCAR-8 ovarian. The growth with OVCAR-5 ovarian was 47.5%; in the test with OVCAR-4 ovarian it was 68.4%; in the test with SK-OV-3 ovarian, 30.4%; in the test on IGROV1 ovarian, 28.3%; in the test on HS 578T breast, 11.9%; with NCI/ADR-RES ovarian, 5.59% (active).
As for `CS(=O)(=O)c1ccc2c(c1)c1c(n2Cc2ccc(Cl)cc2)CCCC1`, the growth in the test with EKVX NSCLC was 71.2%; in the test on SN12C renal, 73.6%; in the test on UO-31 renal it was 55.1%; with TK-10 renal, 89.3%; in the test on ACHN renal it was 66.8%; in the test on CAKI-1 renal, 54.4%. Besides, the growth in the test on A498 renal was 74.3%; in the test with CCRF-CEM leukemia, 81.9%; in the test on MOLT-4 leukemia, 64.3%; with SR leukemia, 41.2%; in the test with RPMI-8226 leukemia it was 55.8%; with OVCAR-8 ovarian it was 72.7%. Further, the growth in the test with OVCAR-5 ovarian is 88.1%; in the test on OVCAR-4 ovarian, 75.1%; with SK-OV-3 ovarian, 97.5%; in the test on IGROV1 ovarian, 64%; in the test on HS 578T breast, 85.4%; in the test with NCI/ADR-RES ovarian, 48.4%.
Take `COc1cc(C(=O)c2cc(C(C)=O)c3c4ccccc4ccn23)cc(OC)c1OC`: the growth in the test with SK-MEL-2 melanoma is 51.5%; in the test on SN12C renal, 74.4%; in the test on UO-31 renal it was 43.3%; with TK-10 renal, 70.3%; with ACHN renal, 71.8%; in the test with CAKI-1 renal, 30.2%. Moreover, the growth is 34% in the test on A498 renal; 48.9% in the test with CCRF-CEM leukemia; 34.6% in the test with MOLT-4 leukemia; 16.8% in the test with SR leukemia; 52.3% in the test on RPMI-8226 leukemia; 62.9% with OVCAR-8 ovarian. Moreover, the growth was 69.9% with OVCAR-5 ovarian; 69.1% in the test with OVCAR-4 ovarian; 56.2% in the test with SK-OV-3 ovarian; 52.6% in the test on IGROV1 ovarian; 40.5% with HS 578T breast; 27.9% in the test with NCI/ADR-RES ovarian.
Regarding `CS(=O)c1nccc(-c2c(-c3ccc(F)c(OCc4ccccc4)c3)nc3sccn23)n1` (stereo not given), the growth with EKVX NSCLC was 83%; with SN12C renal, 97.4%; with UO-31 renal, 94.9%; in the test with TK-10 renal, 106%; with ACHN renal, 82.6%; with CAKI-1 renal, 89.3%. Also, the growth with A498 renal was 94.2%; in the test on CCRF-CEM leukemia it was 76.4%; with MOLT-4 leukemia, 32.2%; with SR leukemia, -1.23% (active); in the test with RPMI-8226 leukemia, 60.6%; with OVCAR-8 ovarian, 96.1%. The growth is 104% in the test on OVCAR-5 ovarian; 102% with OVCAR-4 ovarian; 114% with SK-OV-3 ovarian; 68.7% in the test on IGROV1 ovarian; 101% in the test with HS 578T breast; 102% in the test with NCI/ADR-RES ovarian.
As for `CC1OC(O[C@@H]2[C@H](O)C(CO)OC(O[C@H]3COC(O[C@H]4CC[C@]5(C)[C@H]6CC[C@]78OC[C@@]9(CCC(C)(C)C[C@H]97)[C@H](O)C[C@@]8(C)[C@]6(C)CC[C@H]5C4(C)C)[C@@H](OC4OC(CO)[C@@H](O)[C@@H](O)[C@@H]4O)[C@@H]3O)[C@H]2OC2OC[C@@H](O)[C@@H](O)[C@@H]2O)[C@@H](O)[C@@H](O)[C@H]1O` (stereo not given in full), the growth with SK-MEL-2 melanoma was -81.4% (active); in the test with EKVX NSCLC, -64% (active); in the test on UO-31 renal it was -90.8% (active); with TK-10 renal, -93.8% (active); in the test with ACHN renal, -92.5% (active); with CAKI-1 renal, -95.9% (active). Further, the growth in the test on A498 renal was -86.5% (active); with CCRF-CEM leukemia, -60% (active); in the test with MOLT-4 leukemia, -61.1% (active); with SR leukemia it was -51.3% (active); with RPMI-8226 leukemia it was -46.3% (active); with OVCAR-8 ovarian, -69% (active). Also, the growth in the test with OVCAR-5 ovarian is -69% (active); with OVCAR-4 ovarian, -74.1% (active); in the test with SK-OV-3 ovarian it was -94.3% (active); in the test with IGROV1 ovarian, -66.3% (active); in the test on OVCAR-3 ovarian it was -89.8% (active); in the test on HS 578T breast it was -54.4% (active). Also, the growth in the test on NCI/ADR-RES ovarian is -44.2% (active).
In the case of `O=C(/C=C/Nc1ccc(S(=O)(=O)O)cc1)c1ccc(F)cc1`, the growth in the test on EKVX NSCLC is 107%; in the test with SN12C renal, 105%; with UO-31 renal, 91.8%; with TK-10 renal, 97.2%; in the test on ACHN renal, 101%; in the test on CAKI-1 renal, 90.4%. Further, the growth in the test on A498 renal is 93%; in the test with CCRF-CEM leukemia, 98.5%; in the test on MOLT-4 leukemia, 102%; with SR leukemia it was 90.8%; in the test with RPMI-8226 leukemia, 95.9%; in the test with OVCAR-8 ovarian it was 99.5%. In addition, the growth was 103% with OVCAR-5 ovarian; 105% with OVCAR-4 ovarian; 117% in the test with SK-OV-3 ovarian; 109% with IGROV1 ovarian; 97.3% with HS 578T breast; 97.3% with NCI/ADR-RES ovarian.
